# From PubChem BioAssay
# Compounds with a hit are over-represented: about 2.5% of the library has one in this group of screens.
# Pol eta inh-1: blocks human DNA polymerase eta activity; actives 1.2% (n = 390,000); Q9Y253; recombinant Pol eta, fluorescent DNA replication assay; Potency, µM (doses to about 114 µM), usual class: inhibitors
#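 Pol eta at 10 nM preincubated with compounds 15 min at room temperature; reaction started with fluorescent substrate (50 nM final) and read kinetically at 0 and 10 min.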
# POLI inh: DNA polymerase iota (human) inhibition; Potency, µM (series often up to 115 µM), usual class: inhibitors; Q9UNA4; Pol iota fluorescent replication assay, 10 min; actives 1% (n = 390,000)
#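 Fluorescent replication assay read twice, at 0 min and 10 min after adding 50 nM (final) substrate. Enzyme (10 nM) and compounds were first incubated 15 min at room temperature; enzyme-free buffer wells were negative controls.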
# APE1 inh: inhibitors of human APE1 endonuclease. recombinant APE1, TAMRA/BHQ-2 abasic DNA cleavage fluorescence. P27695. actives 0.35% (n = 350,000). AID 2517. Potency, µM (top dose mostly 65.8 µM), usual class: inhibitors; note: nearly all actives have a fitted effect of over 55% in size
#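 APE1 at 0.75 nM final was preincubated with compound 15 min at room temperature, then 50 nM double-stranded THF abasic-site substrate (5'-TAMRA/3'-BHQ-2) was added. Fluorescence (ex 525/em 598 nm) was read kinetically; third-minus-first read gave activity.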
# Pol kappa inh-1: blocks human DNA polymerase kappa activity; purified Pol kappa, fluorescent DNA synthesis assay, 10 min; Potency, µM (top dose mostly 107 µM), actives largely listed as inhibitors; actives 0.53% (n = 400,000)
#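 50 nM final substrate added after 15 min RT preincubation of 10 nM Pol kappa with compound; fluorescence read at 0 and 10 min.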
# POLB inh: inhibitors of human DNA polymerase beta. Pol beta primer extension/strand displacement, fluorescence kinetic. Potency, µM (top dose mostly 114 µM), actives largely listed as inhibitors. actives 1.3% (n = 340,000)
#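 Enzyme-only controls used 10 nM Pol beta; buffer lacking enzyme served as negative control. Compound preincubated 15 min, then 50 nM substrate added; 0 and 10 min reads at room temperature.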
# L3MBTL1 block: blocks human L3MBTL1. Q9Y468. AlphaScreen L3MBTL1–H3K9me1 peptide binding. Potency, µM (top dose mostly 57.1 µM), most hits filed as inhibitors. actives 0.66% (n = 230,000); note: nearly all actives have a fitted effect of over 60% in size
# Target sequence (Q9Y468 whole entry, looked up): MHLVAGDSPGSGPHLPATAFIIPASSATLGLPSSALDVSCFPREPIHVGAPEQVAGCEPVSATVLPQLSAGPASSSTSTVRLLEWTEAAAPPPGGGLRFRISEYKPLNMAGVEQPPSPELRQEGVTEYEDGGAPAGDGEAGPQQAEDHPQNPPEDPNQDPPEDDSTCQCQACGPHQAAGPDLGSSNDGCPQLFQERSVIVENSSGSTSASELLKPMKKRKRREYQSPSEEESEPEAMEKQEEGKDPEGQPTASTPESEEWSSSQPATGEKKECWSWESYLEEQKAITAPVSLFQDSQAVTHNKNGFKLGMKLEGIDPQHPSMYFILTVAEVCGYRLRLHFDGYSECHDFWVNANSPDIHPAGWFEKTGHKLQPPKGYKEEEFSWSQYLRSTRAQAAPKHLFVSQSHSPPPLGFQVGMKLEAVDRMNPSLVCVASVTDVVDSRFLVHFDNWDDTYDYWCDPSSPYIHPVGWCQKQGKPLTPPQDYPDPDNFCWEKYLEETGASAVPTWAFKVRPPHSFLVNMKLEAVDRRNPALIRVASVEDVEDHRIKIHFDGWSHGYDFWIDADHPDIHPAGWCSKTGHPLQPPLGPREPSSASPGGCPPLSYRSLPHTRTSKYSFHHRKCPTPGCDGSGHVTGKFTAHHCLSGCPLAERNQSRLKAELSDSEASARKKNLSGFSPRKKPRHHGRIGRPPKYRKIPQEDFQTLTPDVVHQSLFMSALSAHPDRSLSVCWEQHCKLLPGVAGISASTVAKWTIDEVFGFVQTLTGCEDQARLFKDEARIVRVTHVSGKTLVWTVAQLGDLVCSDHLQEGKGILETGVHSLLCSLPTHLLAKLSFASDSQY
#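 Displacement of a biotinylated histone H3(1-15) peptide monomethylated at Lys9 (75 nM) from L3MBTL1 (50 nM) was measured by AlphaScreen after a 30 min room-temperature compound incubation; cefsulodin titration served as intraplate control.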
# GALK inh confirm: confirmation of human galactokinase (GALK) inhibitors. purified GALK, Kinase-Glo ATP depletion luminescence. shares compounds with Pol eta inh-1. Potency, µM (series often up to 115 µM), actives largely listed as inhibitors. actives 70% (n = 150)
# Redox cycling: redox cycling activity in phenol red-HRP assay; shares compounds with Pol eta inh-1; Phenol red-HRP H2O2 redox cycling, absorbance 600 nm; Potency, µM (highest dose often 115 µM), most hits filed as inhibitors; actives 40% (n = 150); AID 2035
# HEK293 viability: HEK-293 cytotoxicity, GALK inhibitor secondary; shares compounds with Pol eta inh-1; HEK-293 viability, ATP luminescence (CellTiter-Glo), 24/48 h; Potency, µM (top dose mostly 46.1 µM), actives largely listed as inhibitors; actives 10% (n = 170)
# Pol kappa inh-2: Pol kappa (human) inhibition, cherry-pick confirmation | shares compounds with Pol eta inh-1 | purified Pol-kappa, fluorescent strand-displacement substrate | Potency, µM, actives largely listed as inhibitors | actives 76% (n = 920)
# Pol eta inh-2: Pol eta (human) inhibition, cherry-pick confirmation. shares compounds with Pol eta inh-1. actives 64% (n = 2,600). Potency, µM, actives largely listed as inhibitors. AID 720502. Pol eta primer extension, TAMRA/BHQ fluorescence, 10 min
# Hits are given with their value; – = inactive; ? = inconclusive; · = no result shown; [ ] = dose if it differs, or a comment. Calls come from the whole dose curve; as a rule, active = well fitted curve in the direction sought with a large enough effect; inconclusive = small, poorly fitted or top-dose-only effect, or another doubt; inactive = no such curve, though single readings can be large; an effect the other way counts as inactive or inconclusive.
SMILES,Pol eta inh-1,POLI inh,APE1 inh,Pol kappa inh-1,POLB inh,L3MBTL1 block,Pol eta inh-2,others
Cc1nc2ncnn2c(N2CCN(C(=O)Cc3cccs3)CC2)c1C,79µM,?,?,?,20µM,·,?,
COc1ccc(NC(=O)CCc2nnc3ccc(NCc4ccco4)nn23)cc1,–,–,–,–,–,·,·,
C=CCOC(=O)C1=C[C@H](c2ccc(C(F)(F)F)cc2)C[C@H](OCCCCO)O1,–,–,·,–,·,·,·,
COc1ccc2c(c1)Oc1nc(-c3ccc(C)cc3)nc(SCC(=O)Nc3cccc(C(=O)O)c3)c1C2,·,·,·,·,·,·,·,Pol kappa inh-2=29.9
Nc1ccc(C(=O)Nc2ccc3c(O)cc(S(=O)(=O)O)cc3c2)cc1,11µM,?,·,?,·,·,76,Pol kappa inh-2=?
Cc1noc(C)c1S(=O)(=O)Nc1ccc(C(=O)Nc2ccc(OC(F)(F)F)cc2)cc1,–,–,–,–,–,·,·,GALK inh confirm=33.5µM;Redox cycling=–;HEK293 viability=?
C=CCSc1nc(-c2ccccc2)c(C#N)c(=O)[nH]1,–,–,–,–,–,·,·,
O=C(COC(=O)C1CC1)Nc1ncc(Cl)cc1Cl,28.2µM,?,–,–,·,?,47.8,
Cc1ccc(C)c(-n2c3nc(=O)[nH]c(=O)c-3cc3cc([N+](=O)[O-])ccc32)c1,12.6µM,20µM,–,?,35.5µM,?,60.1,
CCN=c1scc(C)n1/N=C/c1ccc(O)c(O)c1O,6.3µM,8.9µM,?,22µM,10µM,32µM,67,
COc1ccc(OC)c(CCNC(=O)CCc2nnc3ccc(N4CCCC4)nn23)c1,–,–,–,–,–,·,·,
Cc1cccc(N2CCN(S(=O)(=O)c3ccc4[nH]c(=O)ccc4c3)CC2)c1C,–,?,–,–,–,–,·,
NC(=O)c1ccc(NC(=O)CCc2nc3sc4c(c3c(=O)[nH]2)CCCC4)cc1,?,?,–,–,·,–,·,
COc1ccc(S(=O)(=O)NCCc2nnc3ccc(SCC(=O)Nc4ccc(C(F)(F)F)cc4)nn23)cc1,–,–,·,–,–,·,·,
CCOc1ccc(C(=O)Nc2ccc(N3CCN(C)CC3)cc2)cc1Br,–,–,–,–,–,–,·,
Cc1csc(=O)n1CCC(=O)OCC(=O)Nc1ncc(Cl)cc1Cl,22.4µM,?,–,?,·,–,?,Pol kappa inh-2=21.2
O=C(Nc1nnc(SCc2cc(=O)n3cc(Cl)ccc3n2)s1)c1cccc(F)c1,–,–,·,–,–,·,·,
COC(=O)c1sc(-c2ccc(C(C)(C)C)cc2)cc1NC(=O)c1ccccc1C(=O)O,89.1µM,–,–,–,?,·,·,Pol kappa inh-2=?
COc1ccc2c(c1)c1c(c(=O)n(-c3ccccc3)c(=O)n1CC(=O)NCCC1=CCCCC1)n2C,–,–,·,–,–,·,·,
CC1=NN(c2cccc(C(=O)O)c2)C(=O)/C1=C\C=C/c1ccccc1,17.8µM,?,–,–,–,·,26.9,
Cc1ccc(S(=O)(=O)NC(=NC2CCCCC2)c2ccc(Cl)cc2)cc1,–,–,–,–,–,·,·,
NC(=O)c1sc2nc3c(c(-c4ccco4)c2c1N)CCCC3,–,–,–,–,–,·,·,
Cc1cccc(OCC(=O)Nc2nnc(S(=O)(=O)N3CCc4ccccc43)s2)c1,89.1µM,?,·,?,–,·,?,
O=c1c(C=Nc2cccc(C(F)(F)F)c2)c[nH]n1-c1cccc(Cl)n1,89.1µM,–,–,–,?,–,?,
NNc1nccc(Nc2ccccc2C(=O)O)n1,13µM,?,–,?,?,?,?,
SMILES,Pol eta inh-1,POLI inh,APE1 inh,Pol kappa inh-1,POLB inh,L3MBTL1 block,Pol eta inh-2,others
O=C(O)CCCN1C(=O)/C(=C\C(Cl)=C\c2ccccc2)SC1=S,10µM,?,?,?,?,·,24,Pol kappa inh-2=38
O=c1cc(-c2ccc(O)cc2)oc2ccc3ccccc3c12,?,40µM,–,–,·,–,·,Pol kappa inh-2=?
Cc1ccc(C(=O)N(C)CCOc2ccccc2)cc1S(=O)(=O)N1CCCCC1,–,–,–,–,·,–,·,
C=CCOc1ccccc1/C=c1\sc2nc(=O)c(C)nn2c1=O,28µM,10µM,?,50µM,25µM,?,21,Pol kappa inh-2=38
Cc1c(CCC(=O)NCCCCCC(=O)O)c(=O)oc2cc3occ(-c4ccccc4)c3cc12,22µM,45µM,–,?,?,·,54,Pol kappa inh-2=?
CCOC(=O)c1cc2c(=O)n3cccc(C)c3nc2n(Cc2ccco2)c1=NC(=O)c1cccnc1,20µM,?,–,?,35.5µM,–[11.4 µM],?,
S=c1[nH]nc(-c2cc(-c3ccccc3)n[nH]2)n1/N=C/C(Br)=C/c1ccccc1,50.1µM,22.4µM,–,–,12.6µM,?,·,Pol kappa inh-2=67
Cc1[nH]n(-c2ccccc2)c(=O)c1Sc1ccc(Cl)cc1,–,–,–,–,–,–,·,
COc1ccc(OC)c(CCNC(=O)c2ccc3c(=O)[nH]c4c(C(=O)NC(C)C)sc(=S)n4c3c2)c1,15.8µM,–,?,–,–,·,42.6,
Cc1nc(N)[nH]c(=O)c1CCCNc1ccc(CCCCC2(CCl)OCCO2)cc1,–,–,·,–,·,·,·,
CN(C(=O)c1c(O)c2ccccc2n(C)c1=O)c1ccccc1,·,·,–,–[19.4 µM],·,·,·,
CCN(CC)CCCOc1cc2nc(N3CCCN(C)CC3)nc(NC3CCN(C)CC3)c2cc1OC,·,?,·,–,·,·,·,
COc1ccc(C(=O)c2ccccc2)c(O)c1,–,–,–,?,–,–,·,
CC(C)(C)n1ncc2c(=O)n(Cc3ccc(F)c(C(F)(F)F)c3)cnc21,·,–,–,–,·,·,·,
COc1ccc([C@]23Cc4ccccc4C(O2)c2c(cc(C)n(Cc4ccccc4)c2=O)O3)cc1,·,·,–[12.4 µM],·,?,·,·,
COc1ccc2cc(C(N)=O)c(=Nc3ccc(C)cc3)oc2c1,–,–,–,–,–,–,·,GALK inh confirm=–;Redox cycling=–;HEK293 viability=?
